{"source": "PubChem BioAssay AID372", "about": "(MTDP, 2006)", "note": "The campaign covered roughly 100,000 compounds. About 770 (0.77%) were called active. Only a selection was taken, and actives are over-represented in it overall. Unmarked numbers belong to inactive results. No stated cut-off is given here; in the data, active means inhibition above about 50%; inactive means the rest."}
{"molecular_target": "Gag-Pol polyprotein (Human immunodeficiency virus type 1 group M subtype B (isolate HXB2)) (UniProt P04585)", "assay": "RNase H inhibition, HIV 1 Gag Pol polyprotein, FRET biochemical assay, screening (AID 372)", "conditions": "HIV-1 RT RNase H, FRET RNA/DNA substrate fluorescence; at 10 µM; hits give high values"}
{"molecule": "O=C1NC(=O)N(c2ccccc2)C(=O)/C1=C\\c1ccc(-c2ccc([N+](=O)[O-])cc2)o1", "inhibition": "7%"}
{"molecule": "Cc1ccc(OCCOc2ccc(Cl)cc2/C=C2\\SC(=S)NC2=O)c(C)c1", "inhibition": "43%"}
{"molecule": "CN(c1ccc(C(=O)Nc2cc(Cl)ccc2Cl)cc1)S(=O)(=O)c1ccccc1", "inhibition": "54% (active)"}
{"molecule": "Cc1ccc(-n2nc3cc(C)c(NC(=O)c4cc(Cl)ccc4Cl)cc3n2)cc1", "inhibition": "5%"}
{"molecule": "COc1ccc(-c2n[nH]c(=S)n2/N=C/c2ccccc2Br)cc1", "inhibition": "12%"}
{"molecule": "COc1cccc(-c2nc3cc(NC(=O)/C=C\\c4ccccc4)ccc3o2)c1", "inhibition": "62% (active)"}
{"molecule": "O=C(CN(c1ccc([N+](=O)[O-])cc1)S(=O)(=O)c1ccccc1)NC1CC2CCC1C2", "note": "(stereo not drawn)", "inhibition": "13%"}
{"molecule": "O=Cc1ccc(OCc2ccc([N+](=O)[O-])cc2)cc1", "inhibition": "16%"}
{"molecule": "Cc1ccc(C2=C/C(=C\\c3cc([N+](=O)[O-])ccc3Cl)C(=O)O2)cc1", "inhibition": "43%"}
{"molecule": "Cc1cccc(C(=O)Nc2cccc(C(=O)Nc3ccccc3Cl)c2)c1", "inhibition": "13%"}
{"molecule": "COc1ccc(C(=O)COC(=O)c2ccc(N3C(=O)C4C5C=CC(C6CC56)C4C3=O)cc2)cc1", "note": "(stereo not drawn)", "inhibition": "9%"}
{"molecule": "O=C(N/N=C/c1ccccc1Cl)c1cccc(Cl)c1", "inhibition": "8%"}
{"molecule": "COc1ccccc1-n1c(C=C2C(=O)N(Cc3ccccc3)c3ccccc32)nc2ccccc2c1=O", "inhibition": "9%"}
{"molecule": "CN(CCO)c1nc(-c2ccccc2)c2cc(Cl)ccc2n1", "inhibition": "50% (active)"}
{"molecule": "COc1cccc(/C=N/N2CCN(Cc3cccc4ccccc34)CC2)c1O", "inhibition": "8%"}
{"molecule": "CCOc1ccc(N(CC(=O)Nc2c(C)cccc2C)S(C)(=O)=O)cc1", "inhibition": "18%"}
{"molecule": "O=C1NC(=S)S/C1=C/c1cccc(OCc2ccccc2Cl)c1", "inhibition": "42%"}
{"molecule": "CCOc1ccc(C(=O)NC(=S)Nc2cc(-c3nc4cc(C)ccc4o3)ccc2Cl)cc1", "inhibition": "60% (active)"}
{"molecule": "Cc1ccc(/C=C2\\SC(=Nc3ccc(F)cc3)NC2=O)o1", "inhibition": "26%"}
{"molecule": "Cc1cc(C)n(S(=O)(=O)c2ccc(Cl)c(Cl)c2Cl)n1", "inhibition": "23%"}
{"molecule": "Cc1ccccc1NC1=C(Cl)C(=O)N(c2cccc(C)c2C)C1=O", "inhibition": "9%"}
{"molecule": "Oc1cccc(-c2nc(-c3ccccc3)c(-c3ccc(Br)cc3)[nH]2)c1", "inhibition": "22%"}
{"molecule": "CCOc1ccc2ccccc2c1/C=N/NC(=O)CN1CCOCC1", "inhibition": "9%"}
{"molecule": "O=C(Nc1ccc2oc(-c3ccc(F)cc3)nc2c1)c1ccc2c(c1)OCCO2", "inhibition": "51% (active)"}
{"molecule": "COc1cc(/C=C2\\SC(=Nc3ccc(C)c(Cl)c3)NC2=O)cc(OC)c1OC", "inhibition": "21%"}
{"molecule": "O=C(Cc1ccc(Cl)cc1)Nc1ccc2oc(-c3ccc(Cl)cc3)nc2c1", "inhibition": "29%"}
{"molecule": "O=C(Nc1cccc(Cl)c1)OCCOc1ccccc1", "inhibition": "48%"}
{"molecule": "COc1ccc(/C=C2/SC(=S)N(C)C2=O)cc1O", "inhibition": "43%"}
{"molecule": "Cc1ccc(C(=O)NC(C(=O)NC(C)(C)C)C23CC4CC(CC(C4)C2)C3)cc1", "note": "(stereo not drawn)", "inhibition": "16%"}
{"molecule": "COc1ccc(/C=C2/SC(=O)N(CNc3ccc(I)cc3)C2=O)cc1", "inhibition": "6%"}
{"molecule": "COc1ccc2oc(=O)c(C(=O)Nc3cccc(Cl)c3)cc2c1", "inhibition": "5%"}
{"molecule": "CCOc1cc(C=C2C(=O)NC(=O)NC2=O)ccc1OCc1cccc2ccccc12", "inhibition": "43%"}
{"molecule": "Cc1ccc(/C=C2/SC(=S)N(CCC(=O)Nc3ccc([N+](=O)[O-])cc3)C2=O)cc1", "inhibition": "10%"}
{"molecule": "O=C(O)CC(C(=O)O)N1C(=O)/C(=C\\C(Cl)=C/c2ccc([N+](=O)[O-])cc2)SC1=S", "note": "(stereo not drawn)", "inhibition": "14%"}
{"molecule": "O=C(/C=C/c1cccc2ccccc12)Nc1ccc(Nc2ccccc2)cc1", "inhibition": "25%"}
{"molecule": "Cc1ccc(C)n1-c1cccc2cccnc12", "inhibition": "67% (active)"}
{"molecule": "CCOCCOC(=O)C1=C(C)NC2=C(C(=O)CC(c3ccc(OC)cc3)C2)C1c1cccc(OC)c1OC", "note": "(stereo not drawn)", "inhibition": "5%"}
{"molecule": "Cc1ccc(-c2nc3cc(Cl)ccc3o2)cc1NC(=O)c1cccc([N+](=O)[O-])c1", "inhibition": "57% (active)"}
{"molecule": "CCOc1ccc(N(CC(=O)Nc2cccc(C(C)=O)c2)S(C)(=O)=O)cc1", "inhibition": "51% (active)"}
{"molecule": "O=[N+]([O-])c1ccc(N2CCN(S(=O)(=O)c3ccc4ccccc4c3)CC2)cc1N1CCCC1", "inhibition": "5%"}
{"molecule": "COc1ccc(-n2nnnc2C(=Cc2ccc(N(C)C)cc2)c2nnnn2-c2ccc(OC)cc2)cc1", "inhibition": "9%"}
{"molecule": "CCOC(=O)C1=c2s/c(=C\\c3cccnc3)c(=O)n2C(N)=C(C#N)C1c1cccnc1", "note": "(stereo not drawn)", "inhibition": "7%"}
{"molecule": "CCN(CC)c1nc2c(s1)C(=O)CC(C)(C)C2", "inhibition": "0%"}
{"molecule": "COc1ccc(OC)c(/C=C/C(=O)c2c(-c3ccccc3)c3cc(Br)ccc3[nH]c2=O)c1", "inhibition": "37%"}
{"molecule": "CCOC(=O)C1=C(C)N=c2s/c(=C\\c3cccc(OCc4ccccc4Cl)c3)c(=O)n2C1c1ccc(Cl)cc1", "note": "(stereo not drawn)", "inhibition": "11%"}
{"molecule": "O=c1oc2ccc3ccccc3c2cc1-c1nnc(NCc2ccc(F)cc2)s1", "inhibition": "60% (active)"}
{"molecule": "CCOc1ccc(NC(=O)c2c(NC(=O)C(C)(C)C)sc3c2CCCC3)cc1", "inhibition": "13%"}
{"molecule": "COc1cc(NC(=O)c2cccc(Br)c2)ccc1NC(=O)c1cc2ccccc2o1", "inhibition": "51% (active)"}
{"molecule": "O=C1/C(=C\\c2ccc(O)cc2)SC(=S)N1Cc1ccccc1", "inhibition": "46%"}
{"molecule": "O=C(N/N=C/c1cccc(Cl)c1Cl)c1ccc(O)c(O)c1", "inhibition": "56% (active)"}
{"molecule": "O=[N+]([O-])c1cc(C=Nn2c(-c3ccc(Cl)cc3Cl)n[nH]c2=S)ccc1Cl", "inhibition": "37%"}
{"molecule": "Cc1nc(-c2ccccc2)sc1C(=O)Nc1ccc(Br)cc1", "inhibition": "15%"}
{"molecule": "Oc1ccccc1N=Cc1c(O)c(I)cc2oc3c(c12)CCCC3", "inhibition": "14%"}
{"molecule": "Cc1cc2nc(-c3ccc(NC(=O)c4ccc(-c5ccccc5[N+](=O)[O-])o4)cc3)oc2cc1C", "inhibition": "52% (active)"}
{"molecule": "CCC(OC(=O)CN1C(=O)C(=O)c2ccccc21)C(=O)Nc1ccc(S(N)(=O)=O)cc1", "note": "(stereo not drawn)", "inhibition": "12%"}
{"molecule": "O=C(/C=C/c1ccc(-c2ccccc2Cl)o1)c1ccc(F)cc1", "inhibition": "47%"}
{"molecule": "C=CCN(CC=C)CCCCOc1cccc(C)c1", "inhibition": "5%"}
{"molecule": "C=CCNC(=O)Nc1ccc2nc(-c3ccccc3)c(-c3ccccc3)nc2c1", "inhibition": "15%"}
